According to ChEMBL document CHEMBL3988442, “University of Dundee, Small-Polar-MMV Screening Library” (2021):

biological target: AMP-activated protein kinase, AMPK (Homo sapiens) (UniProt P54646+O43741+P54619+Q9UGJ0+Q9Y478+Q13131+Q9UGI9); assay: AMP-dependent Kinase enzyme assay. An in vitro enzyme assay that detects ADP turnover that is directly proportional to AMPK activity. This uses naive AMPK that is activated during the assay with MK-8722; assay type: functional; parameters: scale not given: direction of the effect not stated beside the values; details: 30 µM

Row | SMILES | Percent Effect [%]
1 | Cc1cccc(C)c1Nc1noc2c1CN(C(=O)c1ccn(C)n1)CC2 | 15.9
2 | CCc1ocnc1C(=O)N1CCC2(CCCN(CC(C)(C)C)C2=O)C1 (stereo not given) | 9.83
3 | CN1CCC(c2n[nH]c(=O)n2-c2cccc(Cl)c2)CC1 | 65.1
4 | O=C(NCc1ccnc(OCC2CC2)c1)C1COc2ccccc2O1 (stereo not given) | 1.5
5 | CN(C)c1ccccc1C(=O)N1CCCC(c2cccc(C(=O)O)c2)C1 (stereo not given) | 2.89
6 | Cc1cc(NC(=O)Cn2ccc(=O)c3ccccc32)[nH]n1 | -3.42
7 | Cn1nc2c(c1NC(=O)c1ccc(Cl)s1)CCC2 | 0.899
8 | NC(=O)c1cn[nH]c1NC(=O)c1ccc2c(c1)OCO2 | 5.07
9 | CC(C)OCCS(=O)(=O)N1CCN(Cc2cccn2C)CC1 | -4.58
10 | Cc1ncn(CCNC(=O)Nc2ccc(OC(F)(F)F)cc2)c(=O)c1C | 2.14
11 | CC(C)c1nnc2n1CCN(Cc1cc(Cl)c3c(c1)OCCO3)C2 | 11.8
12 | Cn1cc(CC(=O)N2CCCC(c3cc(C(F)(F)F)[nH]n3)C2)cn1 (stereo not given) | -6.59
13 | CN(C)C(=O)CN1CCC(c2c(C(N)=O)sc3ncccc23)C1 (stereo not given) | 14.7
14 | Cc1ncsc1C(=O)NCCN1CCCCCC1=O | -13.5
15 | CCc1nc2n(n1)CC(NCc1nc3ccccc3o1)CC2 (stereo not given) | 2.97
16 | CN1CCC(N(CCc2ccccc2)C(=O)COCC2CCCO2)CC1 (stereo not given) | -4.31
17 | O=C(C1CC(c2ccccc2)=NO1)N1CCc2ccccc21 (stereo not given) | 13.9
18 | c1nn(C2CCCCC2)cc1-c1cncn1CCCN1CCCCC1 | 1.56
19 | Cc1ccc(-c2nc(CN3CCOCC3)no2)cc1N1CCNC1=O | 7.88
20 | CCN(CC)S(=O)(=O)N1CCCC(c2ncc3c(n2)CCN(C)C3)C1 (stereo not given) | -4.24

Row | SMILES | Percent Effect [%]
21 | COc1cccc(F)c1CN1CCC(c2nc(C)cc(C)n2)C1 (stereo not given) | 1.72
22 | Cc1occc1C(=O)N1CCCC(C2=Nc3ccccc3S(=O)(=O)N2)C1 (stereo not given) | 14.4
23 | CCC[C@H]1CN(c2cncc(C(=O)N3CCCCC3)n2)C[C@@H]1N(C)C | 14.2
24 | Cc1nc(CN2CCN(S(=O)(=O)N3CCOCC3)CC2)oc1C | -4.75
25 | O=C(O)c1ccccc1-c1ccc(CN2CC(c3ccncn3)C2)o1 | 11.8
26 | COc1cc(N2CCN(Cc3ccsc3)C(CCO)C2)nc(N)n1 (stereo not given) | -5.18
27 | CC(C)CNC(=O)Nc1cccc(OCC#N)c1 | 2
28 | COc1ccc(C)c(NC(=O)NCc2ncnn2C)c1 | -3.74
29 | CN(CCCOc1ccccc1Cl)C(=O)CN1C[C@@H]2CC[C@H](CC1=O)N2 | 10.1
30 | Cc1cc(NC(C)c2n[nH]c(C)n2)n2nc(C)c(C)c2n1 (stereo not given) | 20.5
31 | CCNc1ncc(C(=O)NCCc2csc(-c3ncccn3)n2)cn1 | -8.34
32 | CC(OCC1CC1)C(=O)Nc1cccc(C(=O)Nc2ccccn2)c1 (stereo not given) | 23.1
33 | CCC(=O)NCCc1cc2nc(-c3ccncc3)ccn2n1 | 18.1
34 | CN(CCC#N)C(=O)Cn1cnc2c(Br)cccc2c1=O | 2.35
35 | CCN(C(=O)CN1CCCN(c2nc(C)ns2)CC1)C1CC1 | 5.97
36 | CC(C)c1cc(C(=O)N(Cc2ccncc2)CC2CCCO2)no1 (stereo not given) | -4.12
37 | COc1ccc(CN2CC(n3cccn3)C2)cc1F | -6.94
38 | CCNC(=O)[C@@H]1C[C@H](N)CN1c1cc(C(F)(F)F)nc(N2CCCC2)n1 | 2.77
39 | Cc1ccc(C(NC(=O)CCCN2CCCCC2)C(=O)O)cc1 (stereo not given) | 11.8
40 | Cc1ccccc1C(=O)NCC(=O)NCc1ccccn1 | 17.3
